Assay results from article PMC4336329 (PLoS ONE, 2015).
The whole screen tested about 310,000 compounds, of which about 14,000 (4.5%) showed an effect of 50% or more. Effects have a minus sign here. Shown is part of a subset that was picked to be rich in strong results.

These compounds were tested against human ether-à-go-go-related gene (hERG) potassium channel (human, UniProt Q12809) (assay: primary screen, population patch clamp on CHO cells stably expressing hERG; higher = less effect of the substance).
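Note: peak tail current of the secondary pulse compared with the same well before compound.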

human ether-à-go-go-related gene (hERG) potassium channel, sequence (Q12809 whole entry, looked up): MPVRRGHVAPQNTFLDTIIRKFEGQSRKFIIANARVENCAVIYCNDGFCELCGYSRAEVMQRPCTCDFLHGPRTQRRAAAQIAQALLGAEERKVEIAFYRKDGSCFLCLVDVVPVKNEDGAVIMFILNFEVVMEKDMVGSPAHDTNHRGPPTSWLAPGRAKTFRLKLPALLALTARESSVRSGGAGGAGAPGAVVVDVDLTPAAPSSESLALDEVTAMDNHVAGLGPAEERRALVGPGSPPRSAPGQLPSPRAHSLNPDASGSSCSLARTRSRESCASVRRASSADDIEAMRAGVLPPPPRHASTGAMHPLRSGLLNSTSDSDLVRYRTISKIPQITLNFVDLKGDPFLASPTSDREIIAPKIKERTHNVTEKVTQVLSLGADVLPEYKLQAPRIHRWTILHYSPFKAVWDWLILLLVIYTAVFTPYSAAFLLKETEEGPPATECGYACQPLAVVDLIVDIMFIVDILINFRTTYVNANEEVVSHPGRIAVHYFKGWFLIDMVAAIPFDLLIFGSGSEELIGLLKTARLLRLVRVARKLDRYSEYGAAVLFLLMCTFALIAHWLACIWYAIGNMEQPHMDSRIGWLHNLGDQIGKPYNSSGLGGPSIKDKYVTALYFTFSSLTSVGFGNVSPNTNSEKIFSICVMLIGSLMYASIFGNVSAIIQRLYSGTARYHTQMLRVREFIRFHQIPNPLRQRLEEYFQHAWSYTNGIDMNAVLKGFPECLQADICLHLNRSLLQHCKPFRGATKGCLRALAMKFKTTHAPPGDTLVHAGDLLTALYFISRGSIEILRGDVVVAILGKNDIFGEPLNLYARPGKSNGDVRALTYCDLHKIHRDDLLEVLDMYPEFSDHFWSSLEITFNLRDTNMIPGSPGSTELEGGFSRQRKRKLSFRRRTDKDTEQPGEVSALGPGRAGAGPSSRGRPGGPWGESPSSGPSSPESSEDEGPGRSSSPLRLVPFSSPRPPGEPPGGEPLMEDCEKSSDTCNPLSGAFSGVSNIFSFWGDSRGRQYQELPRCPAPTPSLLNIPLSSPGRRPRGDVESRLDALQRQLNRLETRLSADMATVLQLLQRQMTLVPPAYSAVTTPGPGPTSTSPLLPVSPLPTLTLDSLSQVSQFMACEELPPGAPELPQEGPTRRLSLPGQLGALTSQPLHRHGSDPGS

| Compound | hERG current change (%, negative = inhibition) at 10uM [%] |
| --- | --- |
| COc1ccc2nc(NC(=O)CCc3ccc(OC)c(OC)c3)sc2c1 | 26.2 |
| CCCCCCCCC[n+]1cccc2c3ccccc3ccc21.[Br-] | -84.8 |
| O=C(CCCSc1nc2ccccc2[nH]1)Nc1ccccc1 | 7.05 |
| C/C(=N\Nc1ccccn1)c1ccc(OC(F)F)cc1 | -71.3 |
| Cc1ccc(C)c(OCCCC(=O)Nc2nccs2)c1 | 12.9 |
| CCOC(=O)C(=NC(C)CC)NNc1cccc(C(F)(F)F)c1 (centres unmarked) | -1.86 |
| CCOc1ccc(NC(=O)CN(C)C(=O)c2c(-c3c(F)cccc3Cl)noc2C)cc1OCC | -3.83 |
| O=C(CNC(=O)N1CC(=O)Nc2ccccc21)Nc1nccs1 | 12 |
| O=c1[nH]c(CN2CCN(S(=O)(=O)c3ccc(Cl)cc3)CC2)nc2cc(Cl)ccc12 | -11.8 |
| O=c1[nH]c(CN2CCN(S(=O)(=O)c3ccccc3C(F)(F)F)CC2)nc2sc3c(c12)CCCC3 | 10.9 |
| COC(=O)c1ccc(OC(=O)CCN2c3ccccc3Sc3ccccc32)cc1 | 8.91 |
| CC12CC3CC(C)(C1)CC(NCc1ccncc1)(C3)C2.Cl | -58.7 |
| COC(=O)c1ccc(C(=O)OC)c(NC(=O)CN(c2ccc3c(c2)OCO3)S(C)(=O)=O)c1 | -21.1 |
| CC(CCc1ccccc1)NC(=O)CCC1CCCC1 (centres unmarked) | -24.5 |
| CCOc1cc(CNCCO)cc(Br)c1OCc1ccccc1Cl.Cl | 12.5 |
| COC(=O)C1=C(C)N(Cc2cccnc2)C(=O)/C1=C\c1cccs1 | -89 |
| O=C(COc1ccc(Cl)cc1)Nc1cccc(S(=O)(=O)NC2=NCCCCC2)c1 | -42.1 |
| CCOc1ccc(N2CC(C(=O)Nc3ccccc3F)CC2=O)cc1 (centres unmarked) | -13.5 |
| O=C(CCN1C(=O)COc2ccccc21)NCCN1CCN(c2ccccc2F)CC1 | -33.5 |
| O=C1NC(Cc2ccccc2)C(=O)N1Cc1cc([N+](=O)[O-])cc2c1OCOC2 (centres unmarked) | 7.47 |
| COCCN(C(=O)COC(=O)c1nc(Cl)ccc1Cl)c1c(N)n(Cc2ccccc2)c(=O)[nH]c1=O | 20.3 |
| CN(C)S(=O)(=O)c1cccc(NC(=S)N(CCC#N)Cc2cccnc2)c1 | -7.37 |

| Compound | hERG current change (%, negative = inhibition) at 10uM [%] |
| --- | --- |
| CC(=O)Nc1nc(SCc2ccc(Cl)cc2Cl)n[nH]1 | 16.4 |
| COc1cc([N+](=O)[O-])ccc1NC(=O)Nc1ccc2c(c1)OCCO2 | 25.3 |
| O=C(O)C(=O)O.c1ccc(COc2ccc(OCCCN3CCCC3)cc2)cc1 | -73.8 |
| Cc1ccc(CNC(=O)COC(=O)Cn2nc(C)c([N+](=O)[O-])c2C)cc1 | -16.3 |
| Cc1ccc(NS(=O)(=O)c2c(C)noc2C)cc1 | -55.1 |
| Br.COC(=O)CN1C2=NCCCN2c2ccccc21 | -11.8 |
| CC(=O)c1cccc(NC(=O)CSc2ccc(-c3ccccn3)nn2)c1 | -13.6 |
| Fc1ccc(NCc2ccccc2F)cc1Cl | -139 |
| CCN(CC)CCn1c(=N)n(CC(O)c2ccc(OC)c(OC)c2)c2ccccc21.Cl (centres unmarked) | 14.4 |
| CC(=O)c1ccc(OCC(O)CN2CCc3ccccc3C2)cc1.Cl (centres unmarked) | -41.9 |
| CCOc1ccc(S(=O)(=O)N2CCOCC2)cc1NC(=O)C1CCC1 | 16.3 |
| CCOC(=O)N1CCN(C(=O)CS(=O)(=O)Cc2nc(-c3ccccc3F)oc2C)CC1 | -13.6 |
| Cc1cccc(-n2c(O)c(C=NCc3ccccn3)c3ccccc3c2=O)c1 | -60.9 |
| Cc1nnc(SCc2ccc(F)cc2)n1NC/C=C/c1ccccc1 | -18.6 |
| O=C(CCn1cccn1)Nc1ccc(-c2ccno2)cc1 | 14.4 |
| O=C(CSc1nnc(-c2cccnc2)n1Cc1ccccc1)NCc1ccco1 | -1.17 |
| CCOc1cccc(NC(=O)CSc2nc(C)c3c(c2C#N)CCCC3)c1 | 0.331 |
| Cc1sc2ncn(CC(=O)NCC(=O)N3CCC4(CC3)OCCO4)c(=O)c2c1C | -4.54 |
| CCc1noc(C)c1C(=O)N1CCCC(C(=O)c2cc(F)ccc2F)C1 (centres unmarked) | -41.2 |
| Cc1c(NC(=O)COC(=O)/C=C/c2ccc(Cl)cc2)c(=O)n(-c2ccccc2)n1C | 28.5 |
| COc1ccc(S(=O)(=O)N2CCCCC2)cc1NC(=O)c1cc([N+](=O)[O-])ccc1N1CCOCC1 | -30.4 |
| CCN(CC)c1ccc(N=Cc2c(O)n(-c3ccc(Cl)cc3)c(=O)[nH]c2=O)cc1 | 14.5 |

| Compound | hERG current change (%, negative = inhibition) at 10uM [%] |
| --- | --- |
| CC(=O)Nc1ccc(C=C(C(C)=O)C(C)=O)cc1 | 2.2 |
| CCCCn1nnnc1SCC(=O)N(CC)CC | 10.4 |
| O=[N+]([O-])c1ccc(Cl)c(/C=N/N2CCN(Cc3ccccc3)CC2)c1 | -1.74 |
| CC(C)(O)CCc1c(-c2ccc(O)cc2O)oc2c3c(cc(O)c2c1=O)OC(C)(C)C=C3 | 13.7 |
| CC(=C1C(=O)c2ccccc2C1=O)N1CCN(c2ccc(F)cc2)CC1 | -69.8 |
| O=C(c1ccccc1)c1cc(-c2ccccn2)c(N2CCOCC2)s1 | -29.4 |
| Cl.Fc1ccc(Cn2nnnc2CN2CCc3ccccc3C2)cc1 | -10.6 |
| Cn1ccnc1SCC(=O)c1cccc(C(F)(F)F)c1 | -27.8 |
| Cc1noc(C)c1COc1ccc(C(=O)N2CCN(c3ccccc3F)CC2)cc1 | -55 |
| CCC(Oc1ccccc1)C(=O)Nc1cc(Cl)ccc1-n1cncn1 (centres unmarked) | -14.1 |
| O=C(NCc1csc2ccccc12)Nc1cc(Cl)cc(Cl)c1 | 13.6 |
| OCC1(CCOc2ccccc2)CCN(Cc2cc(Cl)ccc2O)CC1 | -24.7 |
| COc1ccccc1NC(=O)COC(=O)C1CCN(/C=C/C(=O)C(F)(F)F)CC1 | -49.6 |
| CCOc1cnc(-c2c(-c3ccccc3Cl)noc2C)o1 | -3.56 |
| COc1ccc(N2CCN(C(=O)COC(=O)c3ccc(OC(F)F)cc3)CC2)cc1 | -26.5 |
| Cc1ccc(C)c(CSc2ccc3nnc(-c4ccccn4)n3n2)c1 | -76.5 |
| CCSc1sccc1C1C(C#N)=C(N)N(c2cccnc2)C2=C1C(=O)CC(C)(C)C2 (centres unmarked) | -50.4 |
| O=C(c1cccc(Cl)c1)N1CCC(N2CCC(C(=O)N3CCCC3)CC2)CC1 | -49.1 |
| CC1=Nc2ccccc2N=C(NC(=O)/C=C/C(=O)O)C1c1ccccc1 (centres unmarked) | 2.53 |
| COc1ccc(N2CC(C(=O)OCC(=O)c3ccc(C)cc3)CC2=O)cc1 (centres unmarked) | 13.9 |
| CCOc1ccc(CCNC(=O)CN(C)S(=O)(=O)c2cccc3nsnc23)cc1OCC | -9.79 |
| O=C(O)COc1ccccc1/C=C1\SC(=S)N(c2cccnc2)C1=O | -10.1 |

| Compound | hERG current change (%, negative = inhibition) at 10uM [%] |
| --- | --- |
| CC(=O)N1CCN(c2nc(CC(C)C)c3c(c2C#N)CCC3)CC1 | -9.82 |
| COc1cc(NS(=O)(=O)c2ccc(N/C=C(\C=O)c3nc4cc(Cl)ccc4o3)cc2)nc(OC)n1 | -2.34 |
| COc1ccccc1Nc1nc(-c2ccccc2)nc2ccccc12 | 23.5 |
| Cc1cccc(NS(=O)(=O)c2cccc3cccnc23)n1 | 4.27 |
| CCN(CC)c1ccc(C(=S)NCc2ccccc2)cc1 | 13 |
| O=C(Oc1c(-c2ccccc2)c(=O)n2c3c(cccc13)CC2)c1ccco1 | -62 |
| CCOC(=O)c1ccc2c(c1)nc(-c1ccc(F)cc1)c1nccn12 | 5.55 |
| COc1ccc(S(=O)(=O)N2CCCCCC2)cc1C(=O)NCc1cccs1 | -68.3 |
| S=C(NCc1cccnc1)Nc1ccc(Oc2ccc(Cl)cc2)cc1 | -0.652 |
| Cc1ccc(S(=O)(=O)NCc2ccc(N3CCN(C(=O)OC(C)(C)C)CC3)cc2)cc1 | 9.55 |
| C=C(C)Cn1c(SCCN2CCOCC2)nc2c1c(=O)[nH]c(=O)n2C | -4.61 |
| O=C(NC1CCCCC1)c1ccc(COc2ccccc2)o1 | 2.32 |
| O=C(Nc1ccccc1N1CCOCC1)C1CCCCN1S(=O)(=O)c1ccccc1 (centres unmarked) | -20.8 |
| CCOC(=O)COc1ccc(S(=O)(=O)Nc2ccc3c(c2)OCCO3)cc1 | -3.24 |
| CN(CC(=O)Nc1ccc(Cl)c(Cl)c1)C(=O)/C=C/c1ccc(F)cc1 | 1.66 |
| COc1ccc(N(CC(=O)N2c3ccccc3CC2C)S(=O)(=O)c2c(C)nn(C)c2C)cc1 (centres unmarked) | -25.9 |
| O=C(COC(=O)CNC(=O)c1ccc([N+](=O)[O-])o1)Nc1ncc(Cl)cc1Cl | -54.9 |
| O=C(OCc1nnc(-c2ccccc2)o1)C1CC(=O)N(c2ccccc2)C1 (centres unmarked) | -21.5 |
| O=C(COc1ccc(Br)cc1)Nc1ccc([N+](=O)[O-])cn1 | -19.7 |
| CCOc1cccc(OCCCCn2ccnc2)c1 | -9.04 |
